We go through 103 compounds from PubChem BioAssay AID1159524 (National Center for Advancing Translational Sciences (NCATS), 2015).

Out of some 410,000 compounds screened, about 5,100 (1.2%) were called active. A call without a number means that no potency is given here. Not shown: some 8% with an inconclusive outcome. Many of the other results were omitted from the sample, so actives are more common in it than they were. Values without a mark were called inactive. Calls follow the shape of the full dose curve; tested in HEK293T cells.
Potency is read from the fitted curve at half-maximal effect.

The experiment can be described thus: High Throughput Screening for Foot and Mouth Disease Virus Antivirals. Also: read-out not given here; nearly all actives have a fitted effect of over 45% in size. Particulars: FMDV antiviral cell-based qHTS; series mostly up to 57.9 µM. (In general: qHTS replaces the single test concentration by a dilution series.)
Consider `Cc1ccc(NS(=O)(=O)c2ccc3c(c2)CC(=O)N3)cc1Cl`, for which the Potency entry is “inactive”.
On the same count and under the same terms, next, `O=C(CNC(=O)c1ccc(Br)o1)NCC1CCCO1` (stereo not drawn): “inactive”; `Cc1ccc2c(c1)c1c(c(=O)n(-c3ccccc3)c(=O)n1CC(=O)c1ccc(Cl)cc1)n2C`: “inactive”.
For `Fc1cccc(/C=N\N=C/c2cccc(F)c2)c1`, the Potency entry is “inactive”.
Take `O=S1(=O)CCC(NC(=S)SCc2ccccc2Br)C1` (stereo not drawn): the Potency is 15.8 µM (active).
Turning to `CCOc1ccc(OCC)c(Nc2nc3ccccc3n3nnnc23)c1`, the Potency result was “inactive”.
As for `CN(Cc1ccco1)c1cc(-c2ccccc2C(F)(F)F)ncn1`, the Potency result is “inactive”.
As for `Cc1cccc(N2CCN(C(=O)c3ccc4c(c3)CCN4S(=O)(=O)c3ccccc3)CC2)c1C`, the Potency entry was “inactive”.
Regarding `COc1ccc(Oc2ncc3nc(-c4ccc(F)cc4)c(=O)n(C)c3n2)cc1`, the Potency result was “inactive”.
For the compound `Cc1sc2ncnc(SCC(=O)Nc3ccc(CN4CCCC4)cc3)c2c1C`, the Potency result is “inactive”.
`CCCCC/C=C\C/C=C\C/C=C\CCCCCCC(=O)NCCO`: the activity change, negative = inhibition is -10.3% [at 6.7 µM].
With `O=C(NCC1Cc2cc(F)cc(-c3cnccn3)c2O1)C1COc2ccccc2O1` (stereo not drawn), the Potency result is “inactive”.
On the same count and under the same terms, next, `C#CCCCCCCCCCCCCCCCC(=O)O`: “inactive”; `CCOC(=O)c1cc2cc(-c3c(C(=O)OCC)oc4cc(O)cc(O)c4c3=O)ccc2o1`: 31.6 µM (active).
Regarding `Cc1cccc(NC(=O)Cn2cc(S(=O)(=O)Cc3ccccc3Cl)c3ccccc32)c1`, the Potency result is “inactive”.
Still for that read-out and setting: the value for `COCCN1CCN(C(=O)c2sc3ncnc(NCC4CCCO4)c3c2C)CC1` (stereo not drawn) was “inactive”.
Regarding `CCOc1ccc(N/C=C/C(=O)c2ccccc2)cc1`, the Potency was 10 µM (active).
As for `COc1ccccc1-c1cc(NCc2cccs2)ncn1`, the Potency result was “inactive”.
`COc1ccc(/C=C2\NC(=O)[C@@H]3Cc4ccccc4CN3C2=O)cc1`: the Potency entry is “inactive”.
Same read-out and setting: next, `CC(=O)Nc1ccc(S(=O)(=O)N2CCN(CCCOc3cc(C)ccc3C)CC2)cc1`: 31.6 µM (active).
Consider `CC(O)(c1cccc(F)c1)c1nc(-c2ccc3c(c2)OCO3)cs1` (stereo not drawn), for which the Potency entry is “inactive”.
For `O=C(NCCc1ccc(F)cc1)c1ccc(S(=O)(=O)N2CCCCC2)cc1`, the Potency entry is “inactive”.
On the same count and under the same terms, next, `O=C(c1ccco1)N1CCC2(CC1)CN(c1ncccn1)C2`: “inactive”; `Cc1ccc2c(C)nc(N3CCCC(C(=O)NC(C)(C)CO)C3)nc2c1` (stereo not drawn): “inactive”; `O=C(Nc1cccc(F)c1)N1CC2(CCN(C(=O)c3cnccn3)CC2)C1`: “inactive”.
Same read-out and setting: the value for `COc1cccc(CNC(=O)Cn2c(=O)c3cccn3c3ccc(F)cc32)c1OC` was “inactive”.
In the case of `CN(C)C1CN(Cc2cn(Cc3ccccc3)nn2)S(=O)(=O)C1` (stereo not drawn), the Potency result is “inactive”.
The same measure, in the same setting: next, `CCOC(=O)c1cc(OC(=O)c2ccccc2Cl)n(-c2ccccc2)n1`: “inactive”; `CCOC(=O)c1c(S(=O)(=O)N2CCCC(C(=O)NCc3cccc(C)c3)C2)c(C)n(C)c1C` (stereo not drawn): “inactive”; `Cc1ccc(Cn2cc(CN3CC(N4CCN(C)CC4)CS3(=O)=O)nn2)cc1` (stereo not drawn): “inactive”.
In the case of `COc1cc(OC)c2c(c1Cl)OC1(C2=O)C(O)=CC(=O)CC1C` (stereo not drawn), the Potency entry was “inactive”.
Regarding `Cc1cccc2nc(CSc3nc4[nH]ncc4c(=O)n3-c3cccc(Cl)c3)cc(=O)n12`, the Potency was 15.8 µM (active).
Same read-out and setting: the value for `O=c1c(-c2ccc(F)c(F)c2)nc2cncnc2n1-c1ccccc1` was “inactive”; that for `O=C(Nc1cccc(F)c1)N1CCC2(CC1)CCN(S(=O)(=O)c1ccccc1)CC2` was “inactive”.
In the case of `Cc1ccc(-c2cc(C(=O)N/N=C/C=C/c3ccco3)c3ccccc3n2)cc1C`, the Potency is 1.58 µM (active).
The same measure, in the same setting: the value for `CN(CC(=O)Nc1cccc(C(F)(F)F)c1)S(=O)(=O)c1cccs1` was “inactive”; that for `C=CCN1C(=O)NC(=O)/C(=C/c2ccc(OCC(=O)Nc3ccc(C)cc3)cc2)C1=O` was “inactive”; that for `CCOC(=O)/C(=C\c1ccc([N+](=O)[O-])cc1)C(=O)c1cc(C(C)=O)c(Nc2ccccc2)s1` was 15.8 µM (active).
For `O=C(OCC(=O)N1CCN(C(=O)c2ccco2)CC1)c1c(Cl)cccc1Cl`, the Potency result is “inactive”.
For `CCC(=O)N1CCc2cc(CNS(=O)(=O)c3ccc(Br)s3)ccc21`, the Potency result is “inactive”.
Still for that read-out and setting: the value for `Cc1ccc(C(=O)Nc2ccc(OCc3cc(=O)n4c(C)csc4n3)cc2)cc1` was “inactive”; that for `O=C(O)c1ccc2c(c1)C(=O)N(c1ccc(/C=C/C(=O)c3ccccc3)cc1)C2=O` was 14.1 µM (active).
Regarding `C/C(=N\NC(=O)c1ccccc1F)c1ccccn1`, the Potency is 12.6 µM (active).
On to `N#Cc1cccc(-c2ccc3ncnc(NCc4cccs4)c3c2)c1`, for which the Potency entry was “inactive”.
Consider `Cc1cccc(N2CCN(C(=O)c3cc4c(=O)[nH]c5ccccc5c4n3C)CC2)c1C`, for which the Potency is 31.6 µM (active).
Regarding `CC(=O)Nc1cccc(/C(C)=N/NC(=O)c2c(-c3ccccc3Cl)noc2C)c1`, the Potency is 25.1 µM (active).
`C=CCOc1ccc(/C=C2\SC(=S)N(CCC(=O)O)C2=O)cc1`: the Potency was 1 µM (active).
`O=C(NCc1ccc(Cl)cc1)c1ccc2c(c1)nnn2C1CCCC1`: the Potency entry was “inactive”.
On to `COc1cc(Cl)c(C)cc1NC(=O)COC(=O)c1cc(SC)ccc1Cl`, for which the Potency result was “inactive”.
In the case of `CCCCCCCC/C=C\CCCCCCCC(=O)OC[C@H](CO)OC(C)=O`, the activity change, negative = inhibition is -19.7% [at 6.7 µM].
As to `COc1ccccc1C(=O)OCC(=O)NCCNC(=O)COC(=O)c1ccccc1OC`, the Potency entry was “inactive”.
As for `CC(CCC(=O)O)C1CCC2C3C(O)C[C@@H]4CC(O)CC[C@@]4(C)C3CC[C@@]12C` (stereo partly drawn), the Potency entry is “inactive”.
Take `COC(C[C@H](O)CC(=O)[C@@H](C)OCc1ccccc1)OC`: the Potency entry was “inactive”.
For `Cc1ccc(C(=O)COC(=O)CCCC(=O)NC2CCCCC2)cc1[N+](=O)[O-]`, the Potency entry was “inactive”.
For `COc1cc(=O)n2c(c1C(=O)NC(C)c1ccco1)CCN(C(=O)c1cn3ccc(C)cc3n1)CC2` (stereo not drawn), the Potency entry is “inactive”.
Same read-out and setting: next, `COc1ccccc1CNc1ncncc1-c1cccc(NS(C)(=O)=O)c1`: “inactive”.
Consider `CC(O)[C@@H](N)C(=O)O` (stereo partly drawn), for which the Potency entry was “inactive”.
Turning to `Cc1cccc(-n2ncc(C(=O)N3CCC(C)CC3)c2C2CCN(C(=O)OC(C)(C)C)CC2)c1`, the Potency result was “inactive”.
On the same count and under the same terms, the value for `COc1cccc2oc(CCc3ccccc3)cc(=O)c12` was “inactive”; that for `CCOC(=O)C(=Cc1ccccc1OC)C(=O)OCC` was 28.2 µM (active); that for `CCn1ccnc1C[C@@H]1COc2ccccc2O1` was “inactive”.
`CCCc1nc(SCC(=O)N2CCCC2)c2c(=O)n(C)c(=O)n(C)c2n1`: the Potency entry is “inactive”.
`Nc1ccc2c(c1)C(=Cc1cccnc1)c1ccccc1-2`: the Potency entry was “inactive”.
As to `CC(=O)Nc1ccc(-c2csc(NC(=O)Nc3ccccc3)n2)cc1`, the Potency was 15.8 µM (active).
For the compound `CCCCn1c(SCc2ncc(-c3ccccc3)o2)nc2cc(S(N)(=O)=O)ccc21`, the Potency is 28.2 µM (active).
Same read-out and setting: next, `CNS(=O)(=O)c1cccc(C(=O)OCC(=O)N2c3ccccc3NC(=O)C2(C)C)c1`: “inactive”; `Cc1nc2cnc(Nc3ccccc3)nc2n(Cc2ccc(F)cc2)c1=O`: “inactive”; `FC(F)(F)c1ccccc1-c1nc(-n2ccnc2)c2ccccc2n1`: “inactive”.
The same measure, in the same setting: the value for `Cc1cccc(-n2c(SCC(N)=O)nc3c(c2=O)C2(CCCCC2)Cc2ccccc2-3)c1` was 14.1 µM (active).
On the same count and under the same terms, next, `Cc1nnc(SCCCCSc2nnc(C)c(=O)[nH]2)[nH]c1=O`: “inactive”.
`CCN(CC)S(=O)(=O)c1ccc(N(C)Cc2cccc(OC)c2OC)nc1`: the Potency is 20 µM (active).
Same read-out and setting: next, `Cc1ccc(OCCC(=O)OCC(=O)N2c3ccccc3NC(=O)C2(C)C)cc1`: “inactive”; `O=C(c1cc(C(F)(F)F)cc(C(F)(F)F)c1)N1CCC2(CC1)CN(c1ccncc1)C2`: “inactive”; `Cc1n[nH]c(C)c1S(=O)(=O)N1CCCC(C(=O)NCC2COc3ccccc3O2)C1` (stereo not drawn): “inactive”.
As to `CC1(C)CCSC(/C=C/c2ccccc2)=N1`, the Potency is 14.1 µM (active).
For the compound `O=C(CC(O)(C(F)(F)F)C(F)(F)F)Nc1ccc(Cl)c(Cl)c1`, the Potency was 8.91 µM (active).
`Cc1cccc(Cc2c(C)nc3nc(SCc4ccccc4Cl)nn3c2C)c1`: the Potency entry was “inactive”.
With `CC(=O)Nc1c(C)nn(-c2ccccc2)c1N1CCC(C(=O)Nc2cc(Cl)ccc2C)CC1`, the Potency result was “inactive”.
Turning to `COc1ccc(CCNC(=O)C(=O)NCC(c2ccco2)S(=O)(=O)c2cccs2)cc1OC` (stereo not drawn), the Potency result was “inactive”.
For `CCc1nn(CCCC(=O)NCc2ccccc2OC)c(=O)c2cc3occc3n12`, the Potency result was “inactive”.
Regarding `COc1cccc(CN(C)CC(=O)NCc2ccccc2Cl)c1OC`, the Potency entry was “inactive”.
With `COc1ccc(C(=O)NC2CCCc3c2cnn3-c2cccc(C)c2C)c(OC)n1` (stereo not drawn), the Potency is 17.8 µM (active).
Same read-out and setting: the value for `CCOc1ccccc1NC(=O)CSc1ncc(S(=O)(=O)c2ccc(C(C)(C)C)cc2)c(=O)[nH]1` was “inactive”.
As to `CCN(CC)CCOC(=O)c1cc2cc(COC)ccc2o1`, the Potency entry is “inactive”.
Still for that read-out and setting: next, `COc1ccc(CC(=O)Nc2ccc(-c3nc4ccccc4s3)c(C)c2)cc1`: “inactive”; `CCCCN1C(=O)c2ccc(C(=O)Nc3ccc(S(=O)(=O)N(C)C)cc3)cc2C1=O`: 20 µM (active).
For the compound `Cc1ccc(CCNC(=O)c2ccc3c(c2)nc2n3CCC(C)C2)cc1` (stereo not drawn), the Potency result was “inactive”.
For `Fc1ccc2[nH]c3c(N4CCSCC4)ncnc3c2c1`, the Potency was 3.16 µM (active).
For `Cn1nnnc1SCCCNCc1cccc(OCc2ccc(Cl)cc2)c1`, the Potency entry was “inactive”.
On to `Cc1ccccc1OCC(=O)Nc1ccc(N2CCN(C(=O)C(C)C)CC2)c(Cl)c1`, for which the Potency was 14.1 µM (active).
Take `COc1ccc(CNc2ncncc2-c2ccccc2OC)c(OC)c1`: the Potency result was “inactive”.
Take `N#Cc1ccc(CN2CCCC3(CCN(C(=O)c4ccco4)CC3)C2)cc1`: the Potency entry is “inactive”.
Consider `CC=CCn1c(SCCCc2ccccc2)nc2c1c(=O)[nH]c(=O)n2C`, for which the Potency result was “inactive”.
As for `Cc1nnc(SCc2cccc(Cl)c2)n(N)c1=O`, the Potency entry was “inactive”.
In the case of `CN(C)C(=O)c1ccc(-c2cncnc2NC2CCNCC2)cc1`, the Potency entry is “inactive”.
For the compound `Cc1ccc(-c2cn3c(n2)sc2cc(C(=O)NCCCc4ccccc4)ccc23)cc1`, the Potency result is “inactive”.
As to `CC1=C(c2ccc(F)cc2)S(=O)(=O)N=C1N1CCC(C(=O)NCCc2ccccc2C)CC1`, the Potency result is “inactive”.
Turning to `Cn1c(=O)c2c(nc(NCCc3ccccc3)n2Cc2ccccc2Br)n(C)c1=O`, the Potency entry was “inactive”.
For `O=C(c1ccc2c(c1)N(Cc1ccc(Cl)cc1)C(=O)c1ccccc1S2(=O)=O)N1CCCCC1`, the Potency result is “inactive”.
Turning to `Cc1nc(-c2ccccc2)cn2c1nc1ccccc12`, the Potency entry is “inactive”.
Same read-out and setting: the value for `Cc1ccccc1Cn1nc(C)c(NC(=O)c2cc(-c3ccc(F)cc3)on2)c1C` was “inactive”.
In the case of `COc1ccc(NC(=O)Nc2cccc(-c3noc(C)n3)c2)cc1`, the Potency entry was “inactive”.
Regarding `CCN1CCN(Cc2c(O)ccc3oc(C)c(C(=O)Nc4ccc(C)cc4C)c23)CC1`, the Potency result is “inactive”.
